From PubChem
Most compounds without a hit are left out; they make up all but 2% or so of the library.
Granule exo inh: blocks lytic granule exocytosis | TALL-104 LAMP-1 surface exposure, flow cytometry; cells stimulated with thapsigargin and PMA | inhibition, % at 10 µM | 360,000 compounds, 0.66% hits | AID 651702;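 active means inhibition above about 55%, limit read from the data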
ABCB6 inh 2: blocks the human ABCB6 transporter. fluorescence ratio to DMSO, % at 10 µM. K562-ABCB6 porphyrin accumulation, flow cytometry, 1 h; hits give low values. Q9NP58. 360,000 compounds, 0.19% hits;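 active means fluorescence ratio to DMSO below 75%, the collection mean minus 3 SD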;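 further: signal is porphyrin accumulated inside mitochondria; 100% equals median channel fluorescence of DMSO control wells; lower ratio means ABCB6 inhibition with less porphyrin fluorescence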
PG9 Ab binder: small molecules binding HIV-1 gp120 antibody PG9; 360,000 compounds, 0.43% hits; TR-FRET gp120-PG9 antibody binding; AID 624416; inhibition, % at 6.7 µM; in the data active means inhibition above about 8.5%
VLA-4 inh: inhibition in a human VLA-4 binding assay; 330,000 compounds, 0.2% hits; P13612; inhibition, % (about 7 µM as worked out from the volumes in the protocol); VLA-4 expressing cells, ligand binding flow cytometry; in the data active means inhibition above about 50%
NR1D1 modulator: Rev-erb alpha (human) modulation. P20393. Rev-erbα–FITC-DNA binding, fluorescence polarization, 90 min. activity, % at 10 µM. 370,000 compounds, 0.79% hits;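 active means activity above about 14%, limit read from the data; passing the limit was not always enough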;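 further: 0% = DMSO wells with 35 nM protein and 100% = DMSO wells with 750 nM protein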
Target sequence (P20393 whole entry, looked up): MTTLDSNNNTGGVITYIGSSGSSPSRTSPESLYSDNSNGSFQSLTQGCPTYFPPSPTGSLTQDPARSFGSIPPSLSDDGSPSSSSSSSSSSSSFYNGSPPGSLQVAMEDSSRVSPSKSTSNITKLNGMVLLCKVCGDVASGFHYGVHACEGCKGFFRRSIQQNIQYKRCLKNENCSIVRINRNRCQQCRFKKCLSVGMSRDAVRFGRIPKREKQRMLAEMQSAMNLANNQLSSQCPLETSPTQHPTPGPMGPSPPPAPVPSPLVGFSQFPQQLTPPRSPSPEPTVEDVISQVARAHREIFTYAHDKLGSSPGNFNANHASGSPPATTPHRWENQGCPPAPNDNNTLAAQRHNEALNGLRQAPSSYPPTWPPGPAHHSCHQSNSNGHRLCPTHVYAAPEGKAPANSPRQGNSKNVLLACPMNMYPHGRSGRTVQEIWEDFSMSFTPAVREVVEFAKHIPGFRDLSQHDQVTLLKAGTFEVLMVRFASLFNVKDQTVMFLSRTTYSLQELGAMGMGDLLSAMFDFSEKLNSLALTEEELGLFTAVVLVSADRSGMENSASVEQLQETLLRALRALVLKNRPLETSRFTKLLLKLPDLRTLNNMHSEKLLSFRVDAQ
VLA-4 allo CP: human VLA-4 allosteric modulation in cherry picked compounds; shares compounds with VLA-4 inh; U937 cells, HUTS-21 LIBS mAb binding, flow cytometry; LDV ligand present at threefold Kd; inhibition, % at 6.7 µM; 1,300 compounds, 2% hits; in the data active means inhibition above about 40%;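 further: 0% = ligand without compound and 100% = no ligand background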
* marks the source's active call; other numbers are inactive results.

Results for COc1ccc(CSc2nnc(SCC(=O)Nc3ccc4c(c3)OCO4)s2)cc1 ?
NR1D1 modulator: 3

How did COc1ccc(NC(=O)COC(=O)CCCC2=NS(=O)(=O)c3ccccc3N2)cc1Cl do in these assays?
Granule exo inh: 6; ABCB6 inh 2: 101; PG9 Ab binder: 0; VLA-4 inh: 0; NR1D1 modulator: 0

What do the screens show for `CCOC(=O)c1c(C)n(-c2ccc(C)cc2)c2c(C(C(C)=O)C(=O)O)c(Br)c(O)c(O)c12` (stereo not drawn)?
Granule exo inh: 3; ABCB6 inh 2: 104; PG9 Ab binder: -2; VLA-4 inh: -6; NR1D1 modulator: 8

How did Cc1cc(C)n(-c2nc3c(c(=O)[nH]c(=O)n3C)n2Cc2cccc(Br)c2)n1 do in these assays?
Granule exo inh: 0; ABCB6 inh 2: 100; PG9 Ab binder: 0; VLA-4 inh: 54*; NR1D1 modulator: -8; VLA-4 allo CP: 6

Results for Cc1ccc(S(=O)(=O)N2[C@@H](c3ccc(F)cc3)C(C(=O)O)=C[C@H]2CC2CCCC2)cc1 ?
Granule exo inh: -2; ABCB6 inh 2: 104; PG9 Ab binder: 1; VLA-4 inh: -24; NR1D1 modulator: 5; VLA-4 allo CP: 0

How did COC(=O)c1ccc(N2CCN(c3ccccc3)CC2)c(N)c1 do in these assays?
Granule exo inh: 0; ABCB6 inh 2: 97; PG9 Ab binder: -2; VLA-4 inh: 45; NR1D1 modulator: 2; VLA-4 allo CP: 2

Results for Cc1cc(NC(=O)Cn2c(=O)oc3ccccc32)no1 ?
Granule exo inh: -9; ABCB6 inh 2: 99; PG9 Ab binder: 0; VLA-4 inh: 4; NR1D1 modulator: 0; VLA-4 allo CP: 0

What do the screens show for `COc1ccc(OC)c(-c2cc(C(=O)N3CCN(c4ncccn4)CC3)c3ccccc3n2)c1`?
Granule exo inh: 5; ABCB6 inh 2: 99; PG9 Ab binder: 1; VLA-4 inh: 95*; NR1D1 modulator: 2; VLA-4 allo CP: -1

Results for O=C(CSC1CCc2ccccc21)NNC(=O)Nc1ccc(Cl)cc1 (stereo not drawn) ?
PG9 Ab binder: -2; NR1D1 modulator: 0

How did COc1cc2sc(-c3ccccc3OC)c(-c3ccc(OCCN4CCOCC4)cc3)c2cc1OC do in these assays?
Granule exo inh: 18; ABCB6 inh 2: 99; VLA-4 allo CP: 3

Results for C=CCN1[C@H](C)COc2cccc(N3CCSCC3)c2S1(=O)=O ?
NR1D1 modulator: 4

How did O=c1c2[nH]c3cccc(Cl)c3c2ncn1Cc1ccco1 do in these assays?
Granule exo inh: 0; ABCB6 inh 2: 95; PG9 Ab binder: -1; VLA-4 inh: -1; NR1D1 modulator: -1; VLA-4 allo CP: 14

How did O=C(NCc1ccccc1F)C1CCN(C(=O)c2sccc2-n2cccc2)CC1 do in these assays?
Granule exo inh: -5; ABCB6 inh 2: 99; PG9 Ab binder: -2; VLA-4 inh: 111*; NR1D1 modulator: -1; VLA-4 allo CP: 9

Results for COc1c2occc2c(OC)c2c(=O)cc(C)oc12 ?
Granule exo inh: -1; ABCB6 inh 2: 98; PG9 Ab binder: -1; VLA-4 inh: 51*; NR1D1 modulator: 5; VLA-4 allo CP: -5

Results for CCOC(=O)COc1ccccc1/C=C\[N+](=O)[O-] ?
Granule exo inh: 43; ABCB6 inh 2: 94; VLA-4 inh: 50*; VLA-4 allo CP: 43*

What do the screens show for `CCCOc1c(OC)cccc1C1CC(=O)Nc2cc3c(cc21)OCCO3` (stereo not drawn)?
Granule exo inh: -1; ABCB6 inh 2: 92; PG9 Ab binder: 0; VLA-4 inh: 10; NR1D1 modulator: 3; VLA-4 allo CP: 5

What do the screens show for `COc1ccc(NC(=O)CCCn2c(=S)[nH]c3ccccc3c2=O)cc1`?
Granule exo inh: -2; ABCB6 inh 2: 101; PG9 Ab binder: -1; VLA-4 inh: -22; NR1D1 modulator: 6

What do the screens show for `Clc1ccc(CSc2nnc(-c3cccs3)o2)cc1Cl`?
NR1D1 modulator: -1

What do the screens show for `COc1cc(C(=O)OCC(=O)Nc2c(F)c(F)c(F)c(F)c2F)cc(OC)c1OC`?
Granule exo inh: 0; ABCB6 inh 2: 101; PG9 Ab binder: 0; VLA-4 inh: -10; NR1D1 modulator: -7; VLA-4 allo CP: 0

What do the screens show for `O=C(Cn1c(=O)oc2ccccc21)NCCc1ccccc1`?
Granule exo inh: -7; ABCB6 inh 2: inconclusive; PG9 Ab binder: 0; VLA-4 inh: -1; NR1D1 modulator: 3; VLA-4 allo CP: 8

How did Nc1[nH]c(C(=O)c2ccccc2)c(-c2ccc(Cl)c(F)c2)c1C(=O)c1c[nH]c2ccccc12 do in these assays?
PG9 Ab binder: 0; NR1D1 modulator: -4

Results for C/C(=N\Nc1ccc([N+](=O)[O-])cc1[N+](=O)[O-])c1cccnc1 ?
Granule exo inh: 1; ABCB6 inh 2: 103; PG9 Ab binder: -2; VLA-4 inh: 45; NR1D1 modulator: -2; VLA-4 allo CP: -18

Results for CCOC(=O)C1CCN(C(=O)C(C)(C)NC(=O)Nc2ccc(OC)c(Cl)c2)CC1 ?
NR1D1 modulator: 3

What do the screens show for `Cc1cc(Cl)ccc1Oc1ccccc1C(=O)CC#N`?
Granule exo inh: 6; ABCB6 inh 2: 97; PG9 Ab binder: 1; VLA-4 inh: 41; NR1D1 modulator: 1; VLA-4 allo CP: -15

Results for O=c1c2[nH]c3cccc(Cl)c3c2ncn1CC1CCCO1 (stereo not drawn) ?
Granule exo inh: -1; ABCB6 inh 2: 95; PG9 Ab binder: 0; VLA-4 inh: -21; NR1D1 modulator: 0; VLA-4 allo CP: 9

What do the screens show for `S=C(NCCC(c1ccccc1)c1ccccc1)Nc1cccc(Cl)c1`?
Granule exo inh: -1; ABCB6 inh 2: 100; PG9 Ab binder: 0; VLA-4 inh: 93*; NR1D1 modulator: 2; VLA-4 allo CP: -6

How did COc1cccc(C(CC2=CCCCC2)NC(=O)C(F)(F)F)c1 (stereo not drawn) do in these assays?
PG9 Ab binder: -2; NR1D1 modulator: 4

What do the screens show for `FC(F)(F)c1cccc(NC(=S)Nc2ccc(Cl)cc2Cl)c1`?
Granule exo inh: -3; ABCB6 inh 2: 88; PG9 Ab binder: 1; VLA-4 inh: 90*; NR1D1 modulator: -3; VLA-4 allo CP: 11

What do the screens show for `Cc1cc(=O)[nH]c(SCC(=O)Nc2ccc(F)c(F)c2)n1`?
NR1D1 modulator: 2

Results for COC(=O)[C@]1(Cc2ccccc2)N[C@H](CN(C)C(C)=O)[C@@H]2C(=O)N(Cc3ccccc3)C(=O)[C@@H]21 ?
Granule exo inh: 0; ABCB6 inh 2: 94; PG9 Ab binder: 0; VLA-4 inh: 39; NR1D1 modulator: 3; VLA-4 allo CP: 3

How did COC(=O)c1ccc(C2CC(=O)Nc3cc(OC)c(OC)c(OC)c32)cc1 (stereo not drawn) do in these assays?
Granule exo inh: 0; ABCB6 inh 2: 102; PG9 Ab binder: -1; VLA-4 inh: 1; NR1D1 modulator: 5; VLA-4 allo CP: -10
